In PubChem BioAssay (NCI):
About 79,000 compounds went through this panel and 15% of them were active in at least one assay; those are over-represented in the sample as a whole. The source made the active and inactive calls. No stated cut-off is given here; in the data, active means growth inhibition above about 70%; inactive means the rest.

Assays:
[1] = NCI Yeast Anticancer Drug Screen. Data for the rad52 strain (AID 147);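 further: 0% = growth of vehicle-treated control cultures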; details: S. cerevisiae rad52 mutant growth inhibition, stronger effect = higher value
How it was run: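 Genetically altered yeast (DNA damage repair defect) treated with compound; inhibition calculated relative to vehicle.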

[2] = NCI Yeast Anticancer Drug Screen. Data for the wt1 strain (AID 149);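 further: 0% = growth of vehicle-treated wt1 cultures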; details: S. cerevisiae wt1 strain (SPY 50644) growth inhibition, stronger effect = higher value
How it was run: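 Each compound is tested on wt1 yeast and the loss of growth versus vehicle gives the inhibition value.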

[3] = NCI Yeast Anticancer Drug Screen. Data for the rad50EPP+ strain (AID 151);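 further: 0% = growth of vehicle-treated control cultures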; details: S. cerevisiae rad50 mutant strain, stronger effect = higher value
How it was run: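 Strain rad50EPP+; compound exposure; % growth inhibition vs vehicle.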

[4] = NCI Yeast Anticancer Drug Screen. Data for the mgt1 strain (AID 153); details: S. cerevisiae mgt1 mutant growth inhibition, stronger effect = higher value
How it was run: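 Read-out: yeast growth inhibition vs vehicle control. Strain mgt1, drawn from a panel altered in DNA damage repair or cell cycle control.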

[5] = NCI Yeast Anticancer Drug Screen. Data for the rad50 strain (AID 155);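 further: 0% = growth of vehicle-only cultures of the same strain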; details: S. cerevisiae rad50 strain growth inhibition, stronger effect = higher value
How it was run: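 Vehicle-treated cultures provide the reference for the growth inhibition reported for compound-exposed, repair-deficient yeast.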

[6] = NCI Yeast Anticancer Drug Screen. Data for the mec2-1 strain (AID 157); details: S. cerevisiae mec2-1 strain, stronger effect = higher value
How it was run: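 Cells of the genetically defined mec2-1 yeast strain are incubated with test compound. Inhibition of growth is calculated against vehicle-treated controls.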

[7] = NCI Yeast Anticancer Drug Screen. Data for the rad14 strain (AID 159);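 further: 0% = growth of vehicle-treated control cultures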; details: S. cerevisiae rad14 strain growth inhibition, stronger effect = higher value
How it was run: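 Inhibition of growth is reported for a repair-deficient yeast mutant following compound treatment, calculated relative to cultures that received vehicle.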

[8] = NCI Yeast Anticancer Drug Screen. Data for the sgs1 mgt1 strain (AID 161);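 further: 0% = growth of cultures given vehicle only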; details: S. cerevisiae sgs1 mgt1 strain, stronger effect = higher value
How it was run: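 Test agents were incubated with a DNA-repair-mutant yeast strain. Growth was then read and compared against vehicle-treated controls.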

[9] = NCI Yeast Anticancer Drug Screen. Data for the CLN2oe strain (AID 163);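 further: 0% = growth of vehicle-only control cultures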; details: S. cerevisiae CLN2oe strain, stronger effect = higher value
How it was run: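 Strain altered in cell-cycle control, incubated with compound; growth compared to solvent-treated controls.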

[10] = NCI Yeast Anticancer Drug Screen. Data for the cln2 rad14 strain (AID 165);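 further: 0% = growth equal to vehicle treated cultures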; details: S. cerevisiae cln2 rad14 strain, stronger effect = higher value
How it was run: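 The screen exposed genetically defined yeast (cln2 rad14) to test compounds and scored growth inhibition relative to vehicle-treated controls.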

[11] = NCI Yeast Anticancer Drug Screen. Data for the bub3 strain (AID 167); details: S. cerevisiae bub3 mutant strain, stronger effect = higher value
How it was run: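 Mutant yeast screening strain plus compound; vehicle-treated cultures serve as the 0% inhibition reference.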

[12] = NCI Yeast Anticancer Drug Screen. Data for the wt2 strain (AID 169); details: S. cerevisiae wt2 strain growth inhibition, stronger effect = higher value
How it was run: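 Steps: yeast strain treated with compound; growth recorded; inhibition calculated relative to cultures given vehicle alone.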

[13] = NCI Yeast Anticancer Drug Screen. Data for the mlh1 strain (AID 171);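 further: 0% = growth of vehicle-treated control cultures of the same strain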; details: S. cerevisiae mlh1 strain growth inhibition, stronger effect = higher value
How it was run: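 Yeast screen: mutant strain plus compound, growth scored against vehicle control wells.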

[14] = NCI Yeast Anticancer Drug Screen. Data for the sgs1 strain (AID 173);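 further: 0% = growth of vehicle-only control cultures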; details: S. cerevisiae sgs1 mutant, stronger effect = higher value
How it was run: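 Inhibition of yeast growth served as the measure. The mutant strain was treated with each compound, and growth was normalised to cultures receiving vehicle alone.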

[15] = NCI Yeast Anticancer Drug Screen. Data for the mlh1 rad18 strain (AID 175); details: S. cerevisiae mlh1 rad18 strain growth inhibition, stronger effect = higher value
How it was run: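 Compound-treated yeast growth, normalised to vehicle controls. Strain bears defined DNA repair mutations.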

[16] = NCI Yeast Anticancer Drug Screen. Data for the rad18 strain (AID 177); details: S. cerevisiae rad18 mutant growth inhibition, stronger effect = higher value
How it was run: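 Inhibition values reflect reduced yeast growth compared with vehicle-treated controls, using a strain engineered with a DNA damage repair defect.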

[17] = at 5.0 µM (retest, dose inferred, filed as 0.5)
[18] = at 50.0 µM (retest, dose inferred, filed as 5.0)

Measured: growth inhibition

O=C1OC2C(O1)C1(Cl)C(Cl)=C(Cl)C2(Cl)C1(Cl)Cl (stereo not drawn)
active: [5]; at 50.0 µM 85.2% | [6]; [18] 90% | [6]; at 50.0 µM 87.8% | [8]; [18] 74% | [8]; at 50.0 µM 87.2% | [10]; at 50.0 µM 78.5% | [11]; [18] 75% | [11]; at 50.0 µM 98% | [15]; [18] 90% | [15]; at 50.0 µM 74.2%
inactive: [1]; at 1.2 µM -3% | [1]; at 3.7 µM -2% | [1]; at 11.0 µM -1% | [1]; at 33.0 µM 0% | [1]; at 100.0 µM 1% | [2]; at 1.2 µM -4% | [2]; at 3.7 µM -3% | [2]; at 11.0 µM -3% | [2]; at 33.0 µM -7% | [2]; at 100.0 µM -7% | [3]; at 1.2 µM -1% | [3]; at 3.7 µM 0% | [3]; at 11.0 µM 0% | [3]; at 33.0 µM -3% | [3]; at 100.0 µM -2% | [4]; at 1.2 µM -4% | [4]; at 3.7 µM -3% | [4]; at 11.0 µM -3% | [4]; at 33.0 µM -6% | [4]; at 100.0 µM -3% | [5]; at 1.2 µM -2% | [5]; at 3.7 µM -3% | [5]; [17] 2% | [5]; at 11.0 µM -2% | [5]; at 33.0 µM -3% | [5]; [18] 41% | [5]; at 100.0 µM -1% | [6]; at 1.2 µM -4% | [6]; at 3.7 µM -4% | [6]; [17] 3% | [6]; at 11.0 µM -3% | [6]; at 33.0 µM -3% | [6]; at 100.0 µM -3% | [7]; at 1.2 µM -4% | [7]; at 3.7 µM -6% | [7]; at 11.0 µM -3% | [7]; at 33.0 µM -7% | [7]; at 100.0 µM -1% | [8]; [17] 3% | [9]; at 1.2 µM -4% | [9]; at 3.7 µM -5% | [9]; at 11.0 µM -6% | [9]; at 33.0 µM -12% | [9]; at 100.0 µM -7% | [10]; [17] 1% | [10]; [18] 61% | [11]; at 1.2 µM -6% | [11]; at 3.7 µM -4% | [11]; [17] 0% | [11]; at 11.0 µM -9% | [11]; at 33.0 µM -10% | [11]; at 100.0 µM -19% | [12]; at 1.2 µM -13% | [12]; at 3.7 µM -5% | [12]; at 11.0 µM -6% | [12]; at 33.0 µM -7% | [12]; at 100.0 µM -7% | [13]; at 1.2 µM -1% | [13]; at 3.7 µM 0% | [13]; at 11.0 µM 2% | [13]; at 33.0 µM 1% | [13]; at 100.0 µM 2% | [14]; at 1.2 µM -1% | [14]; at 3.7 µM 0% | [14]; at 11.0 µM 0% | [14]; at 33.0 µM 0% | [14]; at 100.0 µM 1% | [15]; [17] 7% | [16]; at 1.2 µM -4% | [16]; at 3.7 µM 0% | [16]; at 11.0 µM -1% | [16]; at 33.0 µM -2% | [16]; at 100.0 µM 2%
